Laboratory results: the supplement of paper PMC4840960

The molecules below were run on E18 rat cortical neuron-glia co-culture (assay: fiber score / MBP score (myelination specific beyond OL differentiation) (ratio); higher = more myelination-specific MBP alignment). Settings: 1 µM; treatment time: 8 days (DIV5-DIV13).
In short: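 The measure is the ratio of fiber score to MBP score, where fiber score is continuous MBP fiber length per Olig2+ nucleus and MBP score is thresholded MBP area × intensity per Olig2+ nucleus. Primary E18 rat cortical co-cultures received library compounds at 1 or 5 µM in myelination medium from DIV5 to DIV13, then were fixed in 4 % paraformaldehyde and stained for MBP, Olig2 and DAPI before analysis of four 10X fields per well in duplicate wells.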

| SMILES | fiber score / MBP score |
| --- | --- |
| CC(C)NCC(O)COc1ccc(CC(N)=O)cc1 (configuration not stated) [Atenolol] | 1.03 |
| CC(CN1c2ccccc2Sc2ccccc21)N(C)C (configuration not stated) [Promethazine] | 0.678 |
| O=C1C(CC[S+]([O-])c2ccccc2)C(=O)N(c2ccccc2)N1c1ccccc1 (configuration not stated) [Sulfinpyrazone] | 1.18 |
| C[C@]12CC[C@@H]3c4ccc(O)cc4CC[C@H]3[C@@H]1CC[C@@H]2O [Estradiol] | 0.747 |
| CC(C)(S)[C@@H](N)C(=O)O [Penicillamine] | 0.988 |
| C=CC1=C(C(=O)O)N2C(=O)[C@@H](NC(=O)/C(=N\O)c3csc(N)n3)[C@H]2SC1 [Cefdinir] | 0.926 |
| CC1(C)O[C@@H]2C[C@H]3[C@@H]4C[C@H](F)C5=CC(=O)C=C[C@]5(C)[C@@]4(F)[C@@H](O)C[C@]3(C)[C@]2(C(=O)CO)O1 [Fluocinolone Acetonide] | 1.4 |
| CC(C)(C)NCC(O)c1ccc(O)c(CO)c1 (configuration not stated) [Albuterol] | 0.654 |
| CC[C@H](C)C(=O)O[C@H]1C[C@@H](C)C=C2C=C[C@H](C)[C@H](CC[C@@H]3C[C@@H](O)CC(=O)O3)[C@H]21 [Lovastatin] | 2.07 |
| Nc1c2c(nc3ccccc13)CCCC2 [Tacrine] | 0.655 |
| CC(=O)Nc1ccc(CC(=O)O)cc1 [Actarit] | 0.756 |
| NS(=O)(=O)c1cc2c(cc1C(F)(F)F)NC(Cc1ccccc1)NS2(=O)=O (configuration not stated) [Bendroflumethiazide] | 0.474 |
